EBV gp42 block = blocks Epstein-Barr virus glycoprotein 42 binding; Fluorescence polarization binding assay, mP read-out; inhibition, % (tested at 21.74 µM); 0.42% of 220,000 active; in the data active means inhibition above about 50%
Target sequence (Q1HVG2 whole entry, looked up): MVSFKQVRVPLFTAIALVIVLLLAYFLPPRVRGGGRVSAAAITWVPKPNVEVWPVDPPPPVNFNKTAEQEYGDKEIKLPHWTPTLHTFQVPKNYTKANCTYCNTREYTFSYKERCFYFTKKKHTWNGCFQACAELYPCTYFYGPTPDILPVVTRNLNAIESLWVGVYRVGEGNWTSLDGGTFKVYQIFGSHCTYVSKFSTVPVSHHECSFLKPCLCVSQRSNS
E coli Lon inh = inhibits E. coli Lon protease; P0A9M0; purified E. coli Lon protease, fluorescence polarization; inhibition, % at 7.94 µM; 0.42% of 360,000 active; AID 602123; in the data active means inhibition above about 13%, passing the limit was not always enough;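 further: 0% = enzyme with probe and DMSO and 100% = no enzyme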
GLD-1 TGE inh = GLD-1-TGE RNA interaction inhibition (C. elegans); purified GLD-1 + fluorescein TGE RNA, fluorescence polarization; inhibition, % at 5.96 µM; 0.44% of 320,000 active; Q17339; AID 2280;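 active means percent inhibition above a per-plate cutoff, the plate mean of test compounds plus 3 SD, cut at about 30% in these data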;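 further: 0% = DMSO wells with GLD-1 and probe and 100% = wells lacking GLD-1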
Target sequence (Q17339 whole entry, looked up): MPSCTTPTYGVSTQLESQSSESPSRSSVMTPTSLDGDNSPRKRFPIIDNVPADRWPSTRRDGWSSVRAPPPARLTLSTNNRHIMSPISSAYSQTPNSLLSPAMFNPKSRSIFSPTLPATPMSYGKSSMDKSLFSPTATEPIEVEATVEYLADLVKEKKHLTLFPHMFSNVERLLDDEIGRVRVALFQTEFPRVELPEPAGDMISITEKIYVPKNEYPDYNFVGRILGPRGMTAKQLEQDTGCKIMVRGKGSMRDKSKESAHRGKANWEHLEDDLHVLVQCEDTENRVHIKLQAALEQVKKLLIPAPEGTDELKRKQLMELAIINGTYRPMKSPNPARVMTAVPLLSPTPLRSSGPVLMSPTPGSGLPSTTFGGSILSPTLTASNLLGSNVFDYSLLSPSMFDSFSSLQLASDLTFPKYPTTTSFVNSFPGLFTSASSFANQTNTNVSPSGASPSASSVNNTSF
MEX-5 binding = C. elegans MEX-5 TCR-2 RNA binding activity | Q9XUB2 | MEX-5/FITC-TCR2 RNA binding, fluorescence polarization; hits give low values | activity score (negative = inhibition of binding), % at 10 µM | 0.38% of 300,000 active | AID 1832;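 active means inhibition past about -25% in most replicates, and total fluorescence under double the plate's negative control median, limit read from the data; inconclusive means replicates evenly split on the limit, or fluorescence at least double controls; inactive means too little inhibition in most replicates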;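 further: 0% = DMSO and -100% = 5 µM competing unlabeled TCR2 RNA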
MCL1 BIM primary = MCL1-BIM-BH3 interaction inhibition (human). Q07820. GST-MCL1 / FITC-Bim-BH3 fluorescence polarization. inhibition, % at 10.9 µM. 0.68% of 320,000 active. AID 2057;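 active means inhibition above the mean inhibition of all tested compounds plus 3 SD, set per campaign, cut at about 40% in these data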;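 further: 0% = DMSO wells and 100% = unlabeled Bim-BH3 peptide control; higher means more loss of mP so more displacement of Bim peptide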
BCLXL inh = inhibitors of human Bcl-xL; 0.7% of 320,000 active; inhibition, % at 10.9 µM; GST-Bcl-xL / FITC-Bim BH3 peptide fluorescence polarization; Q07817;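 active means inhibition above the mean of all tested compounds plus 3 SD, cutoff set per campaign, cut at about 30% in these data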;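 further: 0% = DMSO wells and 100% = unlabeled Bim-BH3 peptide competitor; inhibitors lower millipolarization by displacing the labeled peptide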
Bcl-xL conf = Bcl-xL (human) inhibition, MCL1 counter-screen confirmation | shares compounds with MCL1 BIM primary | GST-Bcl-xL / FITC-Bim BH3 peptide FP binding | inhibition, % at 10.9 µM | 54% of 1,700 active;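 active means inhibition above a cutoff equal to the mean inhibition of all tested compounds plus 3 SD, cut at about 30% in these data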;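 further: 0% = DMSO wells and 100% = unlabeled Bim BH3 control peptide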
MCL1 BIM confirm = confirmation of human MCL1 and BIM-BH3 interaction inhibitors. shares compounds with MCL1 BIM primary. GST-MCL1 / FITC-Bim-BH3 fluorescence polarization. inhibition, % at 10.9 µM. 61% of 1,700 active;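 active means inhibition above the average of all tested compounds plus 3 SD, cut at about 40% in these data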;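 further: 0% = DMSO wells and 100% = unlabeled Bim-BH3 control peptide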
Active calls of the source: *; u = inconclusive; x = not tested or not shown; + = active, no number; ! = a repeat was not active. An excerpt weighted towards active compounds, which were near 1.5% of everything screened.

SMILES | EBV gp42 block | E coli Lon inh | GLD-1 TGE inh | MEX-5 binding | MCL1 BIM primary | BCLXL inh | Bcl-xL conf | MCL1 BIM confirm
Cc1nc2c(c(=O)n1CCC1=CCCCC1)c1nc3ccccc3nc1n2/N=C/c1ccco1 | -15 | -1 | 10 | -4 | 49* | 39* | 32* | 58*
NNC(=O)c1cc(O)c(O)c(O)c1 | 3 | -8 | 4 | -22 | 54* | 25 | 34* | 46*
Cc1c(C(=O)N2CCNCC2)oc2ccccc12 | x | 3 | x | -1 | x | x | x | x
CC(C)CN1CCC(=O)N(CCSc2ccccc2)CC1 | x | -7 | -4 | -2 | -20 | -13 | x | x
COc1ccc(OC)c(/C=C/c2nc3ccccc3[nH]c2=O)c1 | x | 4 | 75* | -17 | 83* | 78* | 98* | 99*
CCOC(=O)C1=C(COC(=O)c2ccc(OC)c(OC)c2OC)NC(=O)NC1C (stereo not drawn) | x | 14 | 3 | 0 | 1 | 2 | x | x
CC1(NC(=O)CCc2nc3sc4c(c3c(=O)[nH]2)CCCC4)CCS(=O)(=O)C1 (stereo not drawn) | x | -16 | 2 | 1 | 42* | 11 | 9 | 44*
O=C(OCCN1C(=O)c2cccc3c(N4CCOCC4)ccc(c23)C1=O)c1cccc(Cl)c1 | 152* | x | 81* | u | 66* | 41* | 3 | -19
N#CC(C(=O)NC1CC1)c1nc2ccccc2nc1N1CCCC1 (stereo not drawn) | 26 | -5 | 2 | -8 | 14 | 18 | x | x
O=C(NN1S(=O)(=O)c2ccccc2S1(=O)=O)c1ccc(Br)cc1 | -12 | 5 | 3 | 1 | 3 | 8 | x | x
CN(C)Cc1c(O)ccc2c1O/C(=C\C=C\c1ccccc1)C2=O | -6 | -36 | 24 | u | 76* | 78* | 85* | 91*
CN1C=CC2=C(C#N)C(N)C(C#N)(C#N)[C@H](c3ccccc3)[C@H]2C1 (stereo partly drawn) | 9 | 13 | 30 | u | 92* | 81* | 31* | 31
Cc1cccc(NC(=S)N2CCCN(c3ncccc3[N+](=O)[O-])CC2)c1 | -20 | -4 | 5 | -1 | 8 | 3 | x | x
O=C1CCCC(O)=C1N=Nc1cccc(C(=O)O)c1 | -2 | -5 | -7 | -8 | 40* | 15 | 11 | 35
Nc1ccc2c(c1)C/C(=C/c1ccco1)C2=O | 98* | -13 | 25 | -45* | 105* | 60* | 97* | 106*
COc1ccc(CCNC(=O)c2cccc(S(=O)(=O)N3CCc4ccccc4C3)c2)cc1 | x | -14 | -1 | x | -5 | -3 | x | x
COC(=O)c1ccccc1NCc1cc(=O)oc2cc(O)c(O)cc12 | x | -10 | -1 | -28* | 60* | 9 | 23 | 65*
On1ccccc1=S | x | -3 | 0 | x | 68* | 1 | 2 | 2
COc1ccc(NC(=O)N(C)C[C@@H]2Oc3ncc(Br)cc3C(=O)N([C@@H](C)CO)C[C@@H]2C)cc1 | x | 1 | x | x | x | x | x | x
Nc1cc(Nc2ccc(Br)cc2)nc(N)n1 | 34 | 1 | 18 | -6 | 50* | 53* | 44* | 46*
CCc1nnc(SCC(=O)N2CCc3ccccc32)n1CC | x | 12 | 4 | 1 | 2 | -1 | x | x
Cc1cc(SCC(=O)N/N=C/c2ccc(O)c(O)c2O)c(C)cc1Br | 12 | -3 | 11 | 1 | 51* | 15 | 7 | 34
Cc1ccccc1-c1csc(C(O)c2ccc(F)c(F)c2)n1 (stereo not drawn) | x | -3 | x | x | x | x | x | x
C/C(=N\NC(=O)c1cc(O)cc(O)c1)c1ccc(NC(=O)Cc2ccccc2)cc1 | x | -5 | 6 | -3 | 78* | 32* | 46* | 93*
CN(C)c1cccc(C(=O)NCCCSc2ccccc2)c1 | x | -8 | 7 | 3 | 6 | 3 | x | x
SMILES | EBV gp42 block | E coli Lon inh | GLD-1 TGE inh | MEX-5 binding | MCL1 BIM primary | BCLXL inh | Bcl-xL conf | MCL1 BIM confirm
O=c1ccc2cc(S(=O)(=O)Nc3ccc(Br)cc3)ccc2o1 | x | 4 | x | -3 | x | x | x | x
O=C(CCC(=O)Nc1ccccc1Cl)NNC(=S)Nc1ccccc1C(F)(F)F | x | -1 | -4 | -2 | 16 | 13 | x | x
CCCC1=NN2C(=N)/C(=C\c3ccc(SCc4ccco4)o3)C(=O)N=C2S1 | -25 | -103 | 24 | -16 | 80* | 70* | 7 | 26
O=c1[nH]c2ccccc2nc1/C=C(\O)c1cccs1 | 44 | -119 | -162 | -5 | 100* | 81* | 88* | 91*
O=C(O)C(c1ccccc1)N1C(=O)/C(=C\c2ccc(O)c(O)c2)SC1=S (stereo not drawn) | x | -35 | -72 | -15 | 70* | 17 | 63* | 88*
CCC(=O)Nc1nc2n(n1)C(c1ccc(OC)cc1)C=C(c1ccccc1)N2 (stereo not drawn) | 60* | x | 51* | -2 | 60* | 60* | 75* | 92*
O=C(OCCN1C(=O)c2ccccc2C1=O)c1cc(S(=O)(=O)N2CCOCC2)ccc1F | -20 | 11 | -2 | -3 | -4 | 0 | x | x
Cn1c(CNC(=O)Nc2ccccc2)nnc1SCc1ccccc1 | -14 | -22 | 2 | 1 | 8 | 3 | x | x
O=c1cc(-c2ccc(O)c(O)c2)oc2c1ccc1ccccc12 | x | -9 | 3 | x | 45* | 4 | 18 | 45*
Nc1cccc2c(=O)[nH][nH]c(=O)c12 | x | -6 | x | x | x | x | x | x
COc1cccc(NS(=O)(=O)c2ccc3c(c2)C2C=CCC2C(c2ccc(C(=O)O)cc2)N3)c1 (stereo not drawn) | 16 | 5 | 15 | -66* | 58* | 26 | 29 | 46*
COc1ccc(NC(=O)C2Cc3ccccc3CN2C(=O)c2ccccc2)cn1 (stereo not drawn) | 64* | 16 | 55* | -38* | 77* | 81* | 75* | 93*
O=C(OCC(=O)N1CCN(C(=O)c2ccco2)CC1)c1cc(-c2ccco2)nc2ccccc12 | 76* | 7 | 12 | 1 | 82* | 31* | 29 | 73*
CCOc1ccc(N2C(=O)CC(Cc3cc(C)cc(C)c3)C2=O)cc1 (stereo not drawn) | x | -6 | x | 0 | x | x | x | x

Compound activity (PubChem BioAssay)
